Measured values as given in PubChem BioAssay AID1159580 (chemical genetic matrix, 2015).
Among all 5,500 compounds or so, about 2,000 (36%) were called active. Not shown: some 18% with an inconclusive outcome. The list shows a part of the results. A number with no mark means an inactive call. Cut-off read from the data, not from the text of the source: active = normalized growth mostly below about 0.91 (no sharp cut-off); inconclusive = no clear call, values can overlap the other calls; inactive = mostly above about 0.92.

Assay: chemical genetic growth profiling, strain panel (AID 1159580);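 note: tested at 20 µM; growth read once vehicle control cultures reached saturation at 30 °C; 1 = growth at the plate median or of vehicle wells; lower values mean less growth of the strain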
Settings: growth OD

C[C@@H]1CC[C@H]2[C@@H](C)C(O)O[C@@H]3O[C@@]4(C)CC[C@@H]1[C@]32OO4 (some centres not stated)
normalized growth (S. cerevisiae deletion strains, locus YJR075W, strain HOC1, hits give low values): 0.166 (active) | normalized growth (S. cerevisiae deletion strains, locus YKL009W, strain mrt4, hits give low values): 0.649 (active) | normalized growth (S. cerevisiae deletion strains, locus YKL068W, hits give low values): 0.775 (active) | normalized growth (S. cerevisiae deletion strains, locus YKL085W, strain MDH1 (second series), hits give low values): 0.363 (active) | normalized growth (S. cerevisiae deletion strains, locus YKL085W, strain MDH1, hits give low values): 0.363 (active) | normalized growth (S. cerevisiae deletion strains, locus YKL160W, strain elf1, hits give low values): 0.336 (active) | normalized growth (S. cerevisiae deletion strains, locus YKL190W, strain CNB1, hits give low values): 0.231 (active) | normalized growth (S. cerevisiae deletion strains, locus YKR001C, strain vps1, hits give low values): 0.587 (active) | normalized growth (S. cerevisiae deletion strains, locus YKR026C, strain gcn3, hits give low values): 0.407 (active) | normalized growth (S. cerevisiae deletion strains, locus YKR091W, strain srl3, hits give low values): 0.329 (active) | normalized growth (S. cerevisiae deletion strains, locus YLL001W, strain dnm1, hits give low values): 0.233 (active) | normalized growth (S. cerevisiae deletion strains, locus YLL026W, hits give low values): 0.243 (active) | normalized growth (S. cerevisiae deletion strains, locus YLL041C, strain sdh2, hits give low values): 0.3 (active) | normalized growth (S. cerevisiae deletion strains, locus YLR027C, strain aat2, hits give low values): 0.261 (active) | normalized growth (S. cerevisiae deletion strains, locus YLR039C, strain RIC1, hits give low values): 0.33 (active) | normalized growth (S. cerevisiae deletion strains, locus YLR058C, strain SHM2, hits give low values): 0.403 (active) | normalized growth (S. cerevisiae deletion strains, locus YLR102C, strain apc9, hits give low values): 0.419 (active) | normalized growth (S. cerevisiae deletion strains, locus YLR113W, strain HOG1, hits give low values): 0.323 (active) | normalized growth (S. cerevisiae deletion strains, locus YLR221C, strain rsa3, hits give low values): 0.204 (active) | normalized growth (S. cerevisiae deletion strains, locus YLR258W, strain gsy2, hits give low values): 0.279 (active) | normalized growth (S. cerevisiae deletion strains, locus YLR262C, strain YPT6 (second series), hits give low values): 0.322 (active) | normalized growth (S. cerevisiae deletion strains, locus YLR262C, strain YPT6, hits give low values): 0.486 (active) | normalized growth (S. cerevisiae deletion strains, locus YLR268W, strain sec22, hits give low values): 0.248 (active) | normalized growth (S. cerevisiae deletion strains, locus YLR320W, strain mms22, hits give low values): 0.236 (active) | normalized growth (S. cerevisiae deletion strains, locus YLR330W, strain CHS5, hits give low values): 0.307 (active) | normalized growth (S. cerevisiae deletion strains, locus YLR342W, strain FKS1 (second series), hits give low values): 0.483 (active) | normalized growth (S. cerevisiae deletion strains, locus YLR342W, strain FKS1, hits give low values): 0.563 (active) | normalized growth (S. cerevisiae deletion strains, locus YLR357W, strain rsc2, hits give low values): 0.358 (active) | normalized growth (S. cerevisiae deletion strains, locus YLR370C, strain arc18, hits give low values): 0.384 (active) | normalized growth (S. cerevisiae deletion strains, locus YLR371W, strain rom2, hits give low values): 0.528 (active) | normalized growth (S. cerevisiae deletion strains, locus YLR384C, strain iki3, hits give low values): 0.771 (active) | normalized growth (S. cerevisiae deletion strains, locus YLR418C, strain cdc73, hits give low values): 0.254 (active) | normalized growth (S. cerevisiae deletion strains, locus YML016C, strain PPZ1, hits give low values): 0.214 (active) | normalized growth (S. cerevisiae deletion strains, locus YML032C, strain rad52, hits give low values): 0.367 (active) | normalized growth (S. cerevisiae deletion strains, locus YML120C, strain ndi1, hits give low values): 0.29 (active) | normalized growth (S. cerevisiae deletion strains, locus YML124C, strain tub3, hits give low values): 0.421 (active) | normalized growth (S. cerevisiae deletion strains, locus YMR058W, strain fet3, hits give low values): 0.361 (active) | normalized growth (S. cerevisiae deletion strains, locus YMR078C, strain ctf18, hits give low values): 0.401 (active) | normalized growth (S. cerevisiae deletion strains, locus YMR125W, strain sto1, hits give low values): 0.462 (active) | normalized growth (S. cerevisiae deletion strains, locus YMR129W, hits give low values): 0.266 (active) | normalized growth (S. cerevisiae deletion strains, locus YMR205C, strain PFK2, hits give low values): 0.366 (active) | normalized growth (S. cerevisiae deletion strains, locus YMR223W, strain ubp8, hits give low values): 0.31 (active) | normalized growth (S. cerevisiae deletion strains, locus YMR231W, strain pep5, hits give low values): 0.84 (active) | normalized growth (S. cerevisiae deletion strains, locus YMR263W, strain SAP30, hits give low values): 0.47 (active) | normalized growth (S. cerevisiae deletion strains, locus YMR307W, strain GAS1, hits give low values): 0.661 | normalized growth (S. cerevisiae deletion strains, locus YNL067W, strain RPL9B, hits give low values): 0.288 (active) | normalized growth (S. cerevisiae deletion strains, locus YNL071W, strain lat1, hits give low values): 0.167 (active) | normalized growth (S. cerevisiae deletion strains, locus YNL128W, strain TEP1, hits give low values): 0.167 (active) | normalized growth (S. cerevisiae deletion strains, locus YNL153C, strain GIM3, hits give low values): 0.285 (active) | normalized growth (S. cerevisiae deletion strains, locus YNL183C, strain NPR1, hits give low values): 0.266 (active) | normalized growth (S. cerevisiae deletion strains, locus YNL209W, strain ssb2, hits give low values): 0.195 (active) | normalized growth (S. cerevisiae deletion strains, locus YNL233W, strain BNI4, hits give low values): 0.292 (active) | normalized growth (S. cerevisiae deletion strains, locus YNL248C, strain rpa49, hits give low values): 0.384 (active) | normalized growth (S. cerevisiae deletion strains, locus YNL250W, strain rad50, hits give low values): 0.508 (active) | normalized growth (S. cerevisiae deletion strains, locus YNL271C, strain bni1, hits give low values): 0.505 (active) | normalized growth (S. cerevisiae deletion strains, locus YNL298W, strain CLA4, hits give low values): 0.298 (active) | normalized growth (S. cerevisiae deletion strains, locus YNL307C, strain MCK1, hits give low values): 0.125 (active) | normalized growth (S. cerevisiae deletion strains, locus YNL322C, strain KRE1 (second series), hits give low values): 0.493 (active) | normalized growth (S. cerevisiae deletion strains, locus YNL322C, strain KRE1, hits give low values): 0.349 (active) | normalized growth (S. cerevisiae deletion strains, locus YNR049C, strain mso1, hits give low values): 0.412 (active) | normalized growth (S. cerevisiae deletion strains, locus YNR052C, strain pop2, hits give low values): 0.788 (active) | normalized growth (S. cerevisiae deletion strains, locus YOL006C, strain TOP1, hits give low values): 0.16 (active) | normalized growth (S. cerevisiae deletion strains, locus YOL012C, strain htz1): 0.255 | normalized growth (S. cerevisiae deletion strains, locus YOL147C, strain pex11, hits give low values): 0.256 (active) | normalized growth (S. cerevisiae deletion strains, locus YOR001W, strain rrp6, hits give low values): 0.287 (active) | normalized growth (S. cerevisiae deletion strains, locus YOR061W, strain CKA2, hits give low values): 0.475 (active) | normalized growth (S. cerevisiae deletion strains, locus YOR069W, strain VPS5, hits give low values): 0.564 (active) | normalized growth (S. cerevisiae deletion strains, locus YOR070C, strain gyp1, hits give low values): 0.277 (active) | normalized growth (S. cerevisiae deletion strains, locus YOR080W, strain dia2, hits give low values): 0.431 (active) | normalized growth (S. cerevisiae deletion strains, locus YOR083W, strain WHI5, hits give low values): 0.3 (active) | normalized growth (S. cerevisiae deletion strains, locus YOR106W, strain vam3, hits give low values): 0.288 (active) | normalized growth (S. cerevisiae deletion strains, locus YOR136W, strain idh2, hits give low values): 0.321 (active) | normalized growth (S. cerevisiae deletion strains, locus YOR144C, strain elg1, hits give low values): 0.449 (active) | normalized growth (S. cerevisiae deletion strains, locus YOR184W, strain ser1, hits give low values): 0.131 (active) | normalized growth (S. cerevisiae deletion strains, locus YOR231W, strain MKK1, hits give low values): 0.37 (active) | normalized growth (S. cerevisiae deletion strains, locus YOR265W, strain rbl2, hits give low values): 0.327 (active) | normalized growth (S. cerevisiae deletion strains, locus YOR270C, strain vph1, hits give low values): 0.187 (active) | normalized growth (S. cerevisiae deletion strains, locus YOR290C, strain snf2, hits give low values): 0.302 (active) | normalized growth (S. cerevisiae deletion strains, locus YOR316C, strain cot1, hits give low values): 0.433 (active) | normalized growth (S. cerevisiae deletion strains, locus YPL051W, strain arl3, hits give low values): 0.374 (active) | normalized growth (S. cerevisiae deletion strains, locus YPL055C, strain LGE1, hits give low values): 0.331 (active) | normalized growth (S. cerevisiae deletion strains, locus YPL078C, strain atp4, hits give low values): 0.248 (active) | normalized growth (S. cerevisiae deletion strains, locus YPL106C, strain sse1, hits give low values): 0.263 (active) | normalized growth (S. cerevisiae deletion strains, locus YPL240C, strain hsp82, hits give low values): 0.313 (active) | normalized growth (S. cerevisiae deletion strains, locus YPL241C, strain CIN2, hits give low values): 0.323 (active) | normalized growth (S. cerevisiae deletion strains, locus YPL256C, strain CLN2, hits give low values): 0.419 (active) | normalized growth (S. cerevisiae deletion strains, locus YPR119W, strain clb2, hits give low values): 0.424 (active) | normalized growth (S. cerevisiae deletion strains, locus YPR141C, strain kar3, hits give low values): 0.494 (active) | normalized growth (S. cerevisiae deletion strains, locus YPR163C, strain tif3, hits give low values): 0.314 (active) | normalized growth (S. cerevisiae deletion strains, locus YPR167C, strain met16, hits give low values): 0.386 (active) | normalized growth (S. cerevisiae deletion strains, strain wtn01, hits give low values): 0.249 (active) | normalized growth (S. cerevisiae strains, strain wild type, hits give low values): 0.27 (active)
